A number with no mark means an inactive call. Records with an inconclusive call do not appear. Active and inactive are the calls of the source. Calls follow the shape of the dose curve; as a rule, active = well fitted curve in the direction sought with a large enough effect; inconclusive = small, poorly fitted or top-dose-only effect, or another doubt; inactive = no such curve, though single readings can be large; an effect the other way counts as inactive or inconclusive. Where a SMILES comes first, the peptide text is derived from it. [ ]: non-standard residue; d: D form. ξ: configuration not given here. ξLac(3-iPr) = CC(C)CC(O)C(=O)O; NMeV = CN[CH](C(=O)O)C(C)C; βAla = NCCC(=O)O

Assay [1] in a line: Primary qHTS for inhibitors of nuclear receptor binding SET domain protein 2 (NSD2) in an RCH-ACV wild type WT cells (2C) (AID 1645877). Also: nearly all actives have a fitted effect of over 70% in size. Also: potency is read from the fitted curve at half-maximal effect. On the technique in general: qHTS replaces the single test concentration by a dilution series.
Assay [2] concerns the target Glutathione peroxidase 1 (Homo sapiens) (UniProt P07203). Nature of the assay: Primary qHTS Assay for Inhibitors of Recombinant Selenoprotein Glutathione Peroxidase 1 (GPX1) (AID 1845191). Also: nearly all actives have a fitted effect of over 65% in size. In a few lines:
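GR-coupled assay: compounds preincubated 30 min at room temperature with GPX1, then reaction started with CHP; final 10 nM GPX1, 1 mM GSH, 0.5 mM CHP, 0.5 mM NADPH, 100 nM GR, 0.01% BSA, pH 7.5 Tris buffer. NADPH fluorescence (340/450 nm) read at 0 and 15 min.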

Assay [3] addresses Phospholipid hydroperoxide glutathione peroxidase GPX4 (Homo sapiens) (UniProt P36969). Nature of the assay: Primary qHTS Assay for Inhibitors of Recombinant Selenoprotein Glutathione Peroxidase 4 (GPX4) (AID 1845192). Also: nearly all actives have a fitted effect of over 65% in size. An outline of the steps: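 GR-coupled assay: recombinant GPX4 preincubated 30 min with compound at room temperature; final 200 nM GPX4, 1 mM GSH, 0.5 mM cumene hydroperoxide, 0.5 mM NADPH, 100 nM GR, 0.01% BSA, pH 7.5 Tris. NADPH fluorescence (340/450 nm) read at 0 and 15 min.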

For assay [4], the target named is Luciferin 4-monooxygenase (Photinus pyralis) (UniProt P08659). Description: Primary firefly luciferase (FLuc) qHTS assay for identification of artifact compounds. (AID 1845220). Also: nearly all actives have a fitted effect of over 60% in size. In a few lines: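 Titrated compounds were incubated 15 min at RT, protected from light, with luciferin and ATP at 10 uM; reaction started with 10 nM FLuc, luminescence imaged at 5 min, and concentration-response fitted by Hill equation.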

The nature of assay [5]: Primary fluorescence-based thiol-reactive (MSTI) qHTS assay for identification of artifact compounds. (AID 1845221). Also: nearly all actives have a fitted effect of over 65% in size. Also: potency is read from the fitted curve at half-maximal effect. In a few lines:
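One-hour, room-temperature, dark incubation of compound with 4 uM MSTI in PBS (pH 7.4, 2% DMSO) precedes a fluorescence read at 525 nm excitation, 598 nm emission; Hill-equation fitting yields concentration-response values.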

The subject of assay [6] is Nanoluciferase (engineered Oplophorus gracilirostris luciferase). Description: Primary Nanoluciferase (NLuc) qHTS assay for identification of artifact compounds. (AID 1845222).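 Also: NLuc secreted into diluted conditioned medium of S16 cells; series mostly up to about 54 µM.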 In a few lines: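 qHTS format, against NLuc in S16 cell-conditioned medium. Nano-Glo substrate 1:100 was added after 15 min at room temperature. Luminescence was taken after a further 5 min.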
The nature of assay [7]: Primary redox qHTS assay for identification of artifact compounds. (AID 1845223). An outline of the steps:
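Amplex Red (25 uM) and HRP (250 mU/mL) in HBSS, with compounds for 15 min, then 250 uM DTT for 30 min, room temperature, dark. Fluorescence 525/598 nm read; normalized to DMSO and 10 uM DA3003; Hill fit.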

Chain of Phospholipid hydroperoxide glutathione peroxidase GPX4 (Homo sapiens) (P36969 whole entry, looked up): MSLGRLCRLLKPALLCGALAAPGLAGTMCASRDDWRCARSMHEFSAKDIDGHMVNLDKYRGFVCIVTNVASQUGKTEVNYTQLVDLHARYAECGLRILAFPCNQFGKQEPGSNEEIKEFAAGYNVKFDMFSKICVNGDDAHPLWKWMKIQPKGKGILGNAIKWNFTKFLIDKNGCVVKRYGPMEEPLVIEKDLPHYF
Chain of Glutathione peroxidase 1 (Homo sapiens) (P07203 whole entry, looked up): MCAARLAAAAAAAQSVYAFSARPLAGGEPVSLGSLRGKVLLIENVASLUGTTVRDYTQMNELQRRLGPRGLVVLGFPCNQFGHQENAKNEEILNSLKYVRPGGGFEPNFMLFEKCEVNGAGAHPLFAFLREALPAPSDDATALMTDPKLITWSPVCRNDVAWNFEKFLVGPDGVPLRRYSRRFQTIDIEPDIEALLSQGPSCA

For the compound `C/C(=C\CCC1(C)C2CCC(C2)C1(C)O)C(=O)O` (stereo unspecified), the Potency result in assay [1], in assay [2], in assay [3], in assay [4], in assay [5] and in assay [6] was “inactive” in each case. In addition, the Potency result in assay [7] was “inactive”.
Consider `CC(C)CC1OC(=O)C2CCCN2C(=O)CCNC(=O)C(Cc2ccccc2)NC(=O)C(C(C)C)N(C)C(=O)C(C(C)C)N(C)C1=O` (stereo unspecified) (cyclo([ξLac(3-iPr)][NMeV][NMeV]F[βAla]P); configuration not given here), for which the Potency result in assay [1], in assay [2], in assay [3], in assay [4], in assay [5] and in assay [6] was “inactive” throughout. The Potency result in assay [7] is “inactive”.
Turning to `CC1(C)CC2C(C1)C(C)(O)C13CC1(COC3=O)C2O` (stereo unspecified), the Potency result in assay [1], in assay [2], in assay [3], in assay [4], in assay [5] and in assay [6] was “inactive” throughout. Besides, the Potency result in assay [7] is “inactive”.
Turning to `COC(=O)C1(C)c2[nH]c3ccccc3c2CCN1C(=O)CCl` (stereo unspecified), the Potency in assay [1] is 2.58 µM (active). The Potency entry in assay [2], in assay [3], in assay [4], in assay [5], in assay [6] and in assay [7] was “inactive” in each case.
As to `O=C(O)c1ccccc1NC(=O)N1CCC(c2ccccc2C(F)(F)F)CC1`, the Potency entry in assay [1], in assay [2], in assay [3], in assay [4], in assay [5] and in assay [6] was “inactive” each time. Further, the Potency entry in assay [7] was “inactive”.
`O=C(OC[C@H]1O[C@H](O[C@]2(CO)O[C@H](CO)[C@@H](O)[C@@H]2O)[C@H](O)[C@@H](O)[C@@H]1O)c1ccccc1`: the Potency result in assay [1], in assay [2], in assay [3], in assay [4], in assay [5] and in assay [6] was “inactive” each time. The Potency result in assay [7] is “inactive”.
On to `O=[N+]([O-])c1cccc2[nH]c(CNc3nc(N4CCOCC4)nc4c3ncn4-c3ccsc3)nc12`, for which the figures for the Potency in assay [1] and in assay [5] were 0.0649 µM (active) and 10.6 µM (active), respectively. Besides, the Potency entry in assay [2], in assay [3], in assay [4], in assay [6] and in assay [7] was “inactive” in each case.
Turning to `Cc1cccc2c1NC(=O)C2(c1ccc(O)cc1)c1ccc(O)cc1`, the Potency in assay [1] is 8.17 µM (active). In addition, the Potency entry in assay [2], in assay [3], in assay [4], in assay [5], in assay [6] and in assay [7] was “inactive” each time.
As to `COC(=O)N(C)c1c(N)nc(-c2nn(Cc3ccccc3F)c3ncccc23)nc1N`, the Potency result in assay [1], in assay [2], in assay [3], in assay [4], in assay [5] and in assay [6] was “inactive” throughout. The Potency entry in assay [7] was “inactive”.
With `O=C(Nc1nc2ccccc2n1CCc1ccccc1)c1ccccc1`, the Potency in assay [1] was 5.15 µM (active). The Potency entry in assay [2], in assay [3], in assay [4], in assay [5], in assay [6] and in assay [7] was “inactive” throughout.
Regarding `O=C(O)Cc1cn(C2OCC(O)C(O)C2O[C@@H]2O[C@H](CO)[C@@H](O)[C@H](O)[C@H]2O)c2ccccc12` (stereo partly specified), the Potency result in assay [1], in assay [2], in assay [3], in assay [4], in assay [5] and in assay [6] was “inactive” in each case. For the same compound, the Potency result in assay [7] is “inactive”.
Turning to `CC(C)c1ccc(CO)cc1O[C@@H]1O[C@H](CO)[C@@H](O)[C@H](O)[C@H]1O`, the Potency entry in assay [1], in assay [2], in assay [3], in assay [4], in assay [6] and in assay [7] was “inactive” each time. The Potency in assay [5] was 13.1 µM (active).
Take `CCC(COC)n1nnc2c(Nc3ccc(OC)cc3C)nc(C)cc21` (stereo unspecified): the Potency result in assay [1], in assay [2], in assay [3], in assay [4], in assay [5] and in assay [6] was “inactive” throughout. Further, the Potency entry in assay [7] was “inactive”.
Turning to `COc1cc2c(c(OC)c1CC=C(C)C)C[C@H](c1ccc(O)cc1O)CO2`, the Potency result in assay [1], in assay [2], in assay [3], in assay [4], in assay [6] and in assay [7] was “inactive” throughout. Further, the Potency in assay [5] was 13.1 µM (active).
Take `C[C@@H]([C@@H](O)c1ccc(O)cc1)N1CCC(O)(c2ccccc2)CC1`: the Potency result in assay [1], in assay [2], in assay [3], in assay [4], in assay [5] and in assay [6] was “inactive” in each case. For the same compound, the Potency entry in assay [7] was “inactive”.
Consider `C=C[C@@]12COC(=O)C(=C)C1[C@@H](O)[C@H](C(=C)C(=O)OC)[C@@H](OC(=O)C(=C)CO)C2` (stereo partly specified), for which the results for the Potency in assay [1] and in assay [5] were 7.09 µM (active) and 11.6 µM (active), respectively. For the same compound, the Potency entry in assay [2], in assay [3], in assay [4], in assay [6] and in assay [7] was “inactive” throughout.
`C=CC(C)(O)CC[C@H]1C(=C)CCC2[C@](C)(C(=O)O)CCC[C@@]21C` (stereo partly specified): the Potency entry in assay [1], in assay [2], in assay [3], in assay [4], in assay [5] and in assay [6] was “inactive” throughout. Moreover, the Potency entry in assay [7] is “inactive”.
Consider `C=C(C(=O)OC)C1C(O)CC2(C)C(=O)CCC(O)(CO)C2C1O` (stereo unspecified), for which the Potency result in assay [1], in assay [2], in assay [3], in assay [4], in assay [5] and in assay [6] was “inactive” throughout. For the same compound, the Potency result in assay [7] was “inactive”.
